# Measurements reported in PubChem BioAssay (NCATS).
# Inconclusive results are not listed. A number with no mark means an inactive call. The source made the active and inactive calls. Calls follow the shape of the dose curve; as a rule, active = well fitted inhibition curve with a large enough effect; inconclusive = small, poorly fitted or top-dose-only effect; inactive = flat fitted curve, though single readings scatter.
# Test system: N140
# Assay: qHTS profiling for inhibitors of Plasmodium falciparum proliferation (AID 504749); also: nearly all actives have a fitted effect of over 60% in size;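 as to activity, negative = inhibition: 0% = DMSO vehicle and full inhibition = artemisinin control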
# Details: P. falciparum in erythrocytes, SYBR Green DNA, 72 h; series mostly up to 28.7 µM; activity, negative = inhibition: at the top concentration
# Summary of the method: (§1)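 Fluorescence of SYBR Green-bound parasite DNA, read at 485/535 nm, served as the growth measure. Infected erythrocytes were cultured with compound 72 h; artemisinin (0.29 uM) and DMSO wells defined the normalization range.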
# Potency is read from the fitted curve at half-maximal effect.
Structure (SMILES),"activity, negative = inhibition",Potency
NC[C@H](O)c1ccc(O)c(O)c1,23.9%,
Cc1oncc1C(=O)Nc1ccc(C(F)(F)F)cc1,-4.45% [at 12.8 µM],
CCOC(=O)N1CCC(=C2c3ccc(Cl)cc3CCc3cccnc32)CC1,,3.98 µM (active)
N[C@@H]1CONC1=O,-13.7%,
Nc1nc2c(ncn2COCCO)c(=O)[nH]1,2.67% [at 12.8 µM],
Cc1ccc(N(CC2=NCCN2)c2cccc(O)c2)cc1,9.33%,
N#Cc1ccc(C(c2ccc(C#N)cc2)n2cncn2)cc1,4.89% [at 12.8 µM],
Oc1ccc(C2CNCCc3c2cc(O)c(O)c3Cl)cc1 (stereo not given),0.0068%,
COc1ccc2nc(S(=O)Cc3ncc(C)c(OC)c3C)[nH]c2c1 (stereo not given),-24.2%,
CC(C)C[C@H](NC(=O)[C@@H](O)[C@H](N)Cc1ccccc1)C(=O)O,,7.94 µM (active)

# Test system: P93_24
# Assay: as above
# Details: P. falciparum in erythrocytes, SYBR Green DNA, 72 h; series mostly up to 28.7 µM; activity, negative = inhibition: at the top concentration
# Summary of the method: as §1
Structure (SMILES),"activity, negative = inhibition",Potency
NC[C@H](O)c1ccc(O)c(O)c1,5.21%,
N[C@@H]1CONC1=O,-15.7%,
Nc1nc2c(ncn2COCCO)c(=O)[nH]1,6.03% [at 12.8 µM],
Cc1ccc(N(CC2=NCCN2)c2cccc(O)c2)cc1,9.31%,
N#Cc1ccc(C(c2ccc(C#N)cc2)n2cncn2)cc1,3.36% [at 12.8 µM],
Oc1ccc(C2CNCCc3c2cc(O)c(O)c3Cl)cc1 (stereo not given),20.4%,
COc1ccc2nc(S(=O)Cc3ncc(C)c(OC)c3C)[nH]c2c1 (stereo not given),-27.2%,
CC(C)C[C@H](NC(=O)[C@@H](O)[C@H](N)Cc1ccccc1)C(=O)O,,5.01 µM (active)

# Test system: P94_40
# Assay: as above
# Details: P. falciparum in erythrocytes, SYBR Green DNA, 72 h; series mostly up to 28.7 µM; activity, negative = inhibition: at the top concentration
# Summary of the method: as §1
Structure (SMILES),"activity, negative = inhibition",Potency
NC[C@H](O)c1ccc(O)c(O)c1,8.42%,
Cc1oncc1C(=O)Nc1ccc(C(F)(F)F)cc1,6.85% [at 12.8 µM],
CCOC(=O)N1CCC(=C2c3ccc(Cl)cc3CCc3cccnc32)CC1,,11.2 µM (active)
N[C@@H]1CONC1=O,-19.9%,
Nc1nc2c(ncn2COCCO)c(=O)[nH]1,11.2% [at 12.8 µM],
Cc1ccc(N(CC2=NCCN2)c2cccc(O)c2)cc1,-17.2%,
N#Cc1ccc(C(c2ccc(C#N)cc2)n2cncn2)cc1,12.2% [at 12.8 µM],
Oc1ccc(C2CNCCc3c2cc(O)c(O)c3Cl)cc1 (stereo not given),4.41%,
COc1ccc2nc(S(=O)Cc3ncc(C)c(OC)c3C)[nH]c2c1 (stereo not given),-29.9%,
CC(C)C[C@H](NC(=O)[C@@H](O)[C@H](N)Cc1ccccc1)C(=O)O,,7.08 µM (active)

# Test system: PAD
# Assay: as above
# Details: P. falciparum in erythrocytes, SYBR Green DNA, 72 h; series mostly up to 28.7 µM; activity, negative = inhibition: at the top concentration
# Summary of the method: as §1
Structure (SMILES),"activity, negative = inhibition",Potency
NC[C@H](O)c1ccc(O)c(O)c1,7.13%,
Cc1oncc1C(=O)Nc1ccc(C(F)(F)F)cc1,-17.1% [at 12.8 µM],
CCOC(=O)N1CCC(=C2c3ccc(Cl)cc3CCc3cccnc32)CC1,,3.16 µM (active)
N[C@@H]1CONC1=O,-15.4%,
Nc1nc2c(ncn2COCCO)c(=O)[nH]1,8.98% [at 12.8 µM],
Cc1ccc(N(CC2=NCCN2)c2cccc(O)c2)cc1,1.92%,
N#Cc1ccc(C(c2ccc(C#N)cc2)n2cncn2)cc1,10.2% [at 12.8 µM],
Oc1ccc(C2CNCCc3c2cc(O)c(O)c3Cl)cc1 (stereo not given),6.41%,
CC(C)C[C@H](NC(=O)[C@@H](O)[C@H](N)Cc1ccccc1)C(=O)O,,10 µM (active)

# Test system: PC15
# Assay: as above
# Details: P. falciparum in erythrocytes, SYBR Green DNA, 72 h; series mostly up to 28.7 µM; activity, negative = inhibition: at the top concentration
# Summary of the method: as §1
Structure (SMILES),"activity, negative = inhibition",Potency
NC[C@H](O)c1ccc(O)c(O)c1,-3.3%,
Cc1oncc1C(=O)Nc1ccc(C(F)(F)F)cc1,-25.6% [at 12.8 µM],
CCOC(=O)N1CCC(=C2c3ccc(Cl)cc3CCc3cccnc32)CC1,,11.2 µM (active)
N[C@@H]1CONC1=O,-3.66%,
Nc1nc2c(ncn2COCCO)c(=O)[nH]1,-4.81% [at 12.8 µM],
Cc1ccc(N(CC2=NCCN2)c2cccc(O)c2)cc1,-2.31%,
N#Cc1ccc(C(c2ccc(C#N)cc2)n2cncn2)cc1,12.3% [at 12.8 µM],
Oc1ccc(C2CNCCc3c2cc(O)c(O)c3Cl)cc1 (stereo not given),3.81%,
COc1ccc2nc(S(=O)Cc3ncc(C)c(OC)c3C)[nH]c2c1 (stereo not given),-12%,

# Test system: PC26
# Assay: as above
# Details: P. falciparum in erythrocytes, SYBR Green DNA, 72 h; series mostly up to 28.7 µM; activity, negative = inhibition: at the top concentration
# Summary of the method: as §1
Structure (SMILES),"activity, negative = inhibition",Potency
NC[C@H](O)c1ccc(O)c(O)c1,7.18%,
Cc1oncc1C(=O)Nc1ccc(C(F)(F)F)cc1,-20.8% [at 12.8 µM],
CCOC(=O)N1CCC(=C2c3ccc(Cl)cc3CCc3cccnc32)CC1,,12 µM (active)
CCOC(=O)C1=C[C@@]2(CC)CCCN3CCc4c(n1c1ccccc41)[C@H]32,,15.1 µM (active)
N[C@@H]1CONC1=O,-3.33%,
Nc1nc2c(ncn2COCCO)c(=O)[nH]1,-5.72% [at 12.8 µM],
Cc1ccc(N(CC2=NCCN2)c2cccc(O)c2)cc1,-8.5%,
N#Cc1ccc(C(c2ccc(C#N)cc2)n2cncn2)cc1,-0.574% [at 12.8 µM],
Oc1ccc(C2CNCCc3c2cc(O)c(O)c3Cl)cc1 (stereo not given),-9.38%,
CC(C)C[C@H](NC(=O)[C@@H](O)[C@H](N)Cc1ccccc1)C(=O)O,,9.53 µM (active)

# Test system: PC49
# Assay: as above
# Details: P. falciparum in erythrocytes, SYBR Green DNA, 72 h; series mostly up to 28.7 µM; activity, negative = inhibition: at the top concentration
# Summary of the method: as §1
Structure (SMILES),"activity, negative = inhibition",Potency
NC[C@H](O)c1ccc(O)c(O)c1,7.25%,
Cc1oncc1C(=O)Nc1ccc(C(F)(F)F)cc1,9.08% [at 12.8 µM],
CCOC(=O)N1CCC(=C2c3ccc(Cl)cc3CCc3cccnc32)CC1,,4.47 µM (active)
N[C@@H]1CONC1=O,12.9%,
Nc1nc2c(ncn2COCCO)c(=O)[nH]1,10.5% [at 12.8 µM],
Cc1ccc(N(CC2=NCCN2)c2cccc(O)c2)cc1,6.25%,
N#Cc1ccc(C(c2ccc(C#N)cc2)n2cncn2)cc1,20.3% [at 12.8 µM],
Oc1ccc(C2CNCCc3c2cc(O)c(O)c3Cl)cc1 (stereo not given),13.2%,
COc1ccc2nc(S(=O)Cc3ncc(C)c(OC)c3C)[nH]c2c1 (stereo not given),-19.3%,
